Assay results from PubChem BioAssay (NCATS).
Records with an inconclusive call do not appear. Active and inactive are the calls of the source. Unless noted, calls come from the whole dose curve.

Experiments:
[1] = qHTS for Inhibitors of the Functional Ribonucleoprotein Complex (vRNP) of Lassa (LASV) Arenavirus: LASV Primary Screen - GLuc reporter signal (AID 1347082; calls by dose curve; tested in HEK293 reporter line; note: nearly all actives have a fitted effect of over 60% in size)
[2] = qHTS for Inhibitors of the Functional Ribonucleoprotein Complex (vRNP) of Lassa (LASV) Arenavirus: Viability assay - alamar blue signal for LASV Primary Screen (AID 1347083; calls by dose curve; tested in HEK293 reporter line; note: nearly all actives have a fitted effect of over 80% in size)
[3] = qHTS for Inhibitors of the Functional Ribonucleoprotein Complex (vRNP) of Lymphocytic Choriomeningitis Arenaviruses (LCMV): Viability assay - alamar blue signal for LCMV Primary Screen (AID 1347085; calls by dose curve; tested in HEK293 reporter line; note: nearly all actives have a fitted effect of over 80% in size)
[4] = molecular target: Nucleoprotein (Lymphocytic choriomeningitis virus (strain Armstrong)) (UniProt P09992); assay: qHTS for Inhibitors of the Functional Ribonucleoprotein Complex (vRNP) of Lymphocytic Choriomeningitis Arenaviruses (LCMV): LCMV Primary Screen - GLuc reporter signal (AID 1347086); note: nearly all actives have a fitted effect of over 70% in size
Chain of Nucleoprotein (Lymphocytic choriomeningitis virus (strain Armstrong)) (P09992 whole entry, looked up): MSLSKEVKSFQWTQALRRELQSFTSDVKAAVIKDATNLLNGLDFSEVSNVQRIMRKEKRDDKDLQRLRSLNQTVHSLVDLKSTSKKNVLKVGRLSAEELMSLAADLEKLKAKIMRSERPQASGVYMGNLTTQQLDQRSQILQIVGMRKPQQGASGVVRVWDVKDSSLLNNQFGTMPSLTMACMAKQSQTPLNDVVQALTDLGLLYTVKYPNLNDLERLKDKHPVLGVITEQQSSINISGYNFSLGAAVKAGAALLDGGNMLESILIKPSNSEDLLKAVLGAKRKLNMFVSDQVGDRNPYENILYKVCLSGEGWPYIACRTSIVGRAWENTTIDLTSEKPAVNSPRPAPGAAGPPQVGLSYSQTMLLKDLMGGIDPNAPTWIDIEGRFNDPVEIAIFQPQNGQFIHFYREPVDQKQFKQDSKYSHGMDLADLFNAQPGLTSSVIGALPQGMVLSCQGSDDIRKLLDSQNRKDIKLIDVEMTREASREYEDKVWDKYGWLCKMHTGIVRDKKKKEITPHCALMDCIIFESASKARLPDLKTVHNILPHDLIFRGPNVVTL

Measured: Potency
Note: series mostly up to about 57 µM.

CCCCCCCCCOC(C)=O
inactive: [1] | [2] | [3] | [4]

CC/C=C\CCCCCCCCCCOC(C)=O
inactive: [1] | [2] | [3] | [4]

Cc1cc(-c2nnc3n2CCCCC3)c(C)n1-c1ccccc1
inactive: [1] | [2] | [3] | [4]

O=C1C=C(O)c2c(O)cc(O)c(O)c2C1=O
inactive: [1] | [2] | [3] | [4]

C[C@H]1O[C@H](O[C@H]2[C@H](O)[C@@H](O)[C@@H](O[C@H]3[C@H](O)[C@@H](O)C(O)O[C@H]3CO)O[C@H]2CO)[C@H](O)[C@@H](O)[C@H]1N[C@H]1C=C(CO)[C@@H](O)[C@H](O)[C@@H]1O (stereo not given in full)
inactive: [1] | [2] | [3] | [4]

CC1=CCC[C@H]2[C@H](C1)C(=O)C[C@@H](C)[C@]2(C)CC/C(=C/CO)CO
inactive: [1] | [2] | [3] | [4]

CCCCCCCCCCCCCCCC(=O)NCCc1c[nH]c2ccccc12
inactive: [1] | [2] | [3] | [4]

CC(=O)Oc1ccc2c(C)cc(=O)oc2c1
inactive: [1] | [2] | [3] | [4]

CC(C)CCCCCCCCCCCCC(=O)NCC(=O)NC1C(O)C(O)C(Nc2ncnc3nc[nH]c23)OC1C(O)CO (stereo not given)
inactive: [1] | [2] | [3] | [4]

O=c1cc(CCc2ccccc2)oc2cccc(O)c12
inactive: [1] | [2] | [3] | [4]

CC(C)=CCCC(C)CCOC=O (stereo not given)
inactive: [1] | [2] | [3] | [4]

NC(=O)c1ncn([C@@H]2O[C@H](CO)[C@@H](O)[C@@H]2O)c1O
inactive: [1] | [2] | [3] | [4]

CC(C)(COP(=O)(O)OP(=O)(O)OC[C@H]1O[C@@H](n2cnc3c(N)ncnc32)[C@H](O)[C@@H]1OP(=O)(O)O)[C@H](O)C(=O)NCCC(=O)NCCS
inactive: [1] | [2] | [3] | [4]

COC(=O)C1=CO[C@@H](C)[C@@H]2CN3CCc4c([nH]c5ccccc45)[C@@H]3C[C@H]12
inactive: [1] | [2] | [3] | [4]

COc1cc(C2OCC3C(c4ccc(OC5OC(CO)C(O)C(O)C5O)c(OC)c4)OCC23)ccc1O (stereo not given)
inactive: [1] | [2] | [3] | [4]

CCCCCCC[C@@H](C/C=C/CCC(=O)O)OC
inactive: [1] | [2] | [3] | [4]

O=c1c(O)c(-c2cc(O)c(O)c(O)c2)oc2cc(O)ccc12
inactive: [1] | [2] | [3] | [4]

C[C@]12CCC3C(C[C@@H](O)[C@H]4C[C@@H](O)CC[C@]34C)C1CC[C@@H]2O (stereo not given in full)
inactive: [1] | [2] | [3] | [4]

COc1ccc(C(=O)OC2C[C@H]3CC[C@@H](C2)N3O)cc1OC (stereo not given in full)
inactive: [1] | [2] | [3] | [4]

COC(=O)C1=CO[C@@H](O)[C@@H]2C(CO)=CC[C@@H]12
inactive: [1] | [2] | [3] | [4]

COc1ccc(C(=O)/C=C/c2ccc(O)cc2)c(O)c1C/C=C(\C)CCC=C(C)C
inactive: [1] | [2] | [3] | [4]

CCOC(=O)[C@H](CCc1ccccc1)N[C@@H](C)C(=O)N1CCCC1C(=O)O (stereo not given in full)
inactive: [1] | [2] | [3] | [4]

O=c1oc(-c2ccc(O)c(O)c2)cc2cccc(O)c12
inactive: [1] | [2] | [3] | [4]

C[C@@H](O)[C@H]1O[C@]2(C)CCC[C@H]1O2
inactive: [1] | [2] | [3] | [4]

C[C@@H]1C(=O)O[C@@H]2CC34[C@H]5C[C@@H](C(C)(C)C)C36[C@H](OC(=O)[C@@H]6O)OC4(C(=O)O5)[C@@]12O (stereo not given in full)
inactive: [1] | [2] | [3] | [4]

COc1ccc(-c2cc(=O)c3c(O)cc(OC4OC(COC5OC(C)C(O)C(O)C5O)C(O)C(O)C4O)cc3o2)cc1O (stereo not given)
inactive: [1] | [2] | [3] | [4]

C=C(C)[C@@H]1CC[C@]2(C(=O)O)CC[C@]3(C)C(CCC4[C@@]5(C)CC[C@H](O)C(C)(C)C5CC[C@]43C)C12 (stereo not given in full)
inactive: [1] | [2] | [3] | [4]

C[C@]12C[C@H](O)CC(CO)(CO)C1[C@H](O)C[C@@]13CC4[C@@H](CC12)[C@@]4(C)C3 (stereo not given in full)
inactive: [1] | [2] | [3] | [4]

C/C=C\C/C=C/CCCCCCCCOC(C)=O
inactive: [1] | [2] | [3] | [4]

C=C1C2C[C@H](O)C(C)(C)[C@@]2(O)[C@H](O)C[C@]23C[C@@](C)(O)[C@H](CC[C@H]12)[C@H]3O (stereo not given in full)
inactive: [1] | [2] | [3] | [4]
